Anaer choline gr: blocks anaerobic gram-negative growth on choline; calls only; AID 1963822; 55,000 compounds, 0.2% hits; Gram-negative bacterium anaerobic choline minimal medium, absorbance growth; active compounds read low; call rule not given here
Of the large screens only hits and unclear results are named; the others gave an inactive call. The full list was thinned out, with hits kept by preference.

O=C(Nc1cnn(-c2ncc(N3CCSCC3)cn2)c1)C1CCOC1 (stereo not drawn)	none
CCCCN(C)c1ccc(NC(=O)C2CC2)c(C(=O)O)c1	none
Cc1cc(C)cc(NC(=O)Nc2cc3c(cc2N2CCCC2)n(C)c(=O)n3C)c1	none
O=S(=O)(NC1CCCCC1)c1ccc(-c2nnc(C3CCC3)o2)o1	none
CC/C=C\C/C=C\C/C=C\CCCCCCCCCC(=O)O	Anaer choline gr active
O=C(NCC1CCCO1)c1cc(NS(=O)(=O)c2ccc3c(c2)CCCC3)cnc1N1CCNCC1 (stereo not drawn)	none
CCC(=O)N1CCCN(S(=O)(=O)CC)CC1	none
Cc1ccc(-c2cccc3c(C(=O)NCCN(C)Cc4ccccc4)cc(C)nc23)cc1	none
CCN(C(=O)c1c(C)oc2ncnc(N3CCCCC3)c12)c1cc(C)ccc1C	Anaer choline gr active
COc1ccccc1CNC(=O)c1ccc(NC(=O)c2nnc(COc3ccc(Cl)cc3)s2)cc1	none
c1csc(-c2nc(-c3ccc(-c4csc(C5CC5)n4)cc3)no2)c1	none
O=C1c2ccccc2C(Nc2ccc3c(c2)OCO3)N1Cc1ccccc1 (stereo not drawn)	none
O=C(Nc1cnn(-c2ncc(N3CCCC3)cn2)c1)NC1CCCC1	none
Cc1nc2sccn2c(=O)c1NC(=O)Cc1ccc(Cl)cc1	none
CCCCN(C)c1ccc(NS(=O)(=O)c2ccc(Br)cc2)c(C(=O)O)c1	none
Cc1cc2c(cc1S(=O)(=O)NC(C)(C)C)OCC(=O)N2Cc1noc(C2CC2)n1	none
CCN1CCN(C(=O)[C@@H]2CCCN2C(C)=O)CC1	none
CCCCC/C=C\C/C=C\C/C=C\C/C=C\CCCC(=O)O	none
CCCCNC(=O)CSc1nc(-c2ccc(C(C)C)cc2)no1	Anaer choline gr active
COc1ccc(C(=O)Nc2ccc(OC)c(Cl)c2)c(OC)n1	none
CCOc1ccc(-c2nc(Cn3nnc(C(=O)Nc4ccc(OC)cc4)c3C)c(C)o2)cc1	none
Cc1c(C)n(-c2ccccc2)c2nc(C(=O)Nc3ccc(F)cc3Cl)nc(N3CCCC3)c12	none
Cc1onc(-c2ccc(F)cc2F)c1C(=O)N1CCOCC1	none
CN1CCN(c2ccc(NC(=O)c3ccccc3Cl)c(C(=O)O)c2)CC1	none
O=C(C1CC(=O)N(C2CCCCC2)C1)N1CCCCCC1 (stereo not drawn)	none
O=C(CSc1nnc(-c2cc3ccccc3[nH]2)o1)Nc1ccc2c(c1)OCO2	none
CC/C=C\C/C=C\C/C=C\C/C=C\C/C=C\CCCC(=O)O	Anaer choline gr active
O=C(NCCn1c(C(F)(F)F)nc2cccnc21)Nc1ccccc1	none
O=C(COc1ccc(F)cc1)N1CC(OCc2ccc(F)cc2)C1	none
Cc1noc2nc[nH]c(=O)c12	Anaer choline gr active
COc1ccc(-n2ccc(=O)c(-c3nc(-c4ccccc4Br)no3)n2)cc1	none
Cc1oc2ncnc(N3CCCCC3)c2c1C(=O)Nc1cccc(Cl)c1	none
Cc1nc2scc(C)n2c(=O)c1NC(=O)C(C)C	none
CC(C)c1nnc(-c2ccc(S(=O)(=O)N3CCCCC3)o2)o1	none
CCCN1CCN(c2ccc(NC(=O)c3ccccc3Cl)c(C(=O)O)c2)CC1	none
O=C(Nc1ccc(N2CCC(Cc3ccccc3)CC2)cc1C(=O)O)c1ccccc1Cl	Anaer choline gr active
Cc1noc2ncn(Cc3ccccc3)c(=O)c12	none
O=C(Nc1cnn(-c2ncc(N3CCCC3)cn2)c1)C1CCC1	Anaer choline gr active
CC(C(=O)N1CCN(c2ccccn2)CC1)n1c(=O)c(C(F)(F)F)nc2ccccc21 (stereo not drawn)	none
O=c1[nH]c(SCc2cccc(Cl)c2)nc2c1CN(Cc1ccccc1)CC2	none
COc1ccc(NS(=O)(=O)c2cc(-c3ccno3)oc2C)c(OC)c1	none
Cc1noc2ncnc(NC(C)C)c12	none
O=C(CSc1nnc(-c2cccnc2)o1)Nc1ccc2c(c1)OCO2	Anaer choline gr active
CC/C=C\C/C=C\C/C=C\CCCCCCCCCCCC(=O)O	Anaer choline gr active
CC(C)c1nnc(-c2ccc(S(=O)(=O)NC3CCCC3)o2)o1	Anaer choline gr active
Cn1c(=O)n(C)c2cc(Sc3ccc(F)cc3)c(NS(=O)(=O)c3ccc4c(c3)CCC4)cc21	none
CCc1ccc(NC(=O)CSc2nc(-c3ccc(C(C)C)cc3)no2)cc1	none
O=C(CCc1nc(-c2ccc(S(=O)(=O)N3CCCCC3)cc2)no1)N1CCCC1	none
CC(C)Cc1cc(-c2nn3c(COc4ccccc4)nnc3s2)n[nH]1	none
CCCCCCC/C=C\CCCCCCCCC(=O)O	none
COc1ccc(NC(=O)c2nc(Nc3ccccc3)c3ccccc3n2)cc1OC	none
Cn1c(-c2nnc(SCC(=O)Nc3ccc4c(c3)OCO4)o2)cc2ccccc21	none
CCCCC/C=C\C/C=C\CC1OC1C/C=C\CCCC(=O)O (stereo not drawn)	none
Cc1ccccc1Nc1c(-c2ccc(N(C)C)cc2)nc2ncccn12	none
Cc1cc(C)c2c(n1)sc1c(=O)n(CC(=O)Nc3ccc(C(C)C)cc3)cnc12	none
COc1cccc(NC(=O)CN2C(=O)CSc3ccc(C(=O)N4CCCC4)cc32)c1	none
CC(C)CCNC(=O)CSc1nc(-c2ccccc2)no1	none
Cc1nc2scc(C)n2c(=O)c1NC(=O)Cc1ccc(Cl)cc1	Anaer choline gr active
O=C(C1CCN(S(=O)(=O)c2ccc(-c3noc(C4CC4)n3)cc2)CC1)N1CCCC1	none
O=C(NC1CCCC1)c1ccc2c(=O)n(-c3ccc(F)cc3)c(SCC(=O)c3c[nH]c4ccccc34)nc2c1	none
O=C(Nc1ccc2c(c1)OCO2)Nc1cc(NC(=O)c2ccccc2)ccc1N1CCCC1	none
CCCCC/C=C\C/C=C\CCCCCCCC(N)=O	none
CCCCC/C=C\C/C=C\C/C=C\C/C=C\CCCCCC(=O)O	none
Cc1ccc(-n2nc(C)c3c(C)c(CCC(=O)N4CCC(N5CCCCC5)CC4)c(C)nc32)cc1C	none
Cc1ccc(OCc2nn3c(-c4ccoc4C)nnc3s2)cc1C	none
CC/C=C\C/C=C\C/C=C\CCCCCCCC(=O)O	none
CCC(=O)N1CCCC1C(=O)N1CCCN(C)CC1 (stereo not drawn)	Anaer choline gr active
Cn1c(=O)n(C)c2cc(N3CCCC3)c(NC(=O)Nc3ccc4c(c3)OCCO4)cc21	Anaer choline gr active
COc1ccc(-c2nnc3sc(-c4ccc(N(C)C)cc4)nn23)cc1	none
CCCCN(C)c1ccc(NC(=O)c2ccccc2Cl)c(C(=O)O)c1	Anaer choline gr active
Cc1ccc(-c2noc3ncnc(N4CCC(C(=O)N(C)c5cc(C)ccc5C)CC4)c23)cc1	none
COc1ccc(NC(=O)c2ccc3nn(CC(=O)Nc4ccc(OC)c(Cl)c4)c(=O)n3c2)cc1	none
Cn1nc(C(=O)NCCCN2CCOCC2)c2c1-c1ccsc1CC2	none

Screening data (PubChem BioAssay)
